{"source": "PubChem BioAssay AID430", "about": "(Sanford-Burnham Center for Chemical Genomics, 2006)", "note": "Among all 63,000 compounds or so, about 1,100 (1.7%) were called active. Many of the other results were omitted from the sample, so actives are more common in it than they were. Measured potencies and affinities stand elsewhere. Unmarked numbers belong to inactive results. Cut-off read from the data, not from the text of the source: active = cytotoxicity above about 50%; inactive = the rest.", "data": [{"assay": "HPDE-C7 pancreatic duct cell viability loss – fluorescence, HTS (AID 430);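 note: cells exposed to compound for 48 hours before viability readout; 0% = vehicle and 100% = reference cytotoxic drug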", "conditions": "HPDE-C7 pancreatic duct cells viability, at 10 µM, active compounds read high", "values": [{"smiles": "C=C(C)c1cccc(C(C)(C)NC(=O)N2CCOCC2)c1", "cytotoxicity": "7.9%"}, {"smiles": "CCC(NC(=O)Nc1ncccc1C)(C(F)(F)F)C(F)(F)F", "cytotoxicity": "-6.7%"}, {"smiles": "Cc1cc(C)c(C#N)c(SCS(=O)c2ccc(C(C)(C)C)cc2)n1", "note": "(configuration not stated)", "cytotoxicity": "-4.8%"}, {"smiles": "CC1=NOC2(C1)N(C)c1ccccc1C2(C)C", "note": "(configuration not stated)", "cytotoxicity": "-10.1%"}, {"smiles": "CN1C(=O)C2(c3ccccc31)N(C)CC(c1ccccn1)C21SC(=S)N(Cc2ccco2)C1=O", "note": "(configuration not stated)", "cytotoxicity": "-9.5%"}, {"smiles": "c1csc(-c2nnsc2-c2nc3ccccc3[nH]2)c1", "cytotoxicity": "7.2%"}, {"smiles": "CCOC(=O)Cc1csc(NC(=O)CCS(=O)(=O)Cc2ccccc2)n1", "cytotoxicity": "0%"}, {"smiles": "O=c1c2ccccc2nc(-c2ccccc2)n1CCCn1ccnc1", "cytotoxicity": "-10.6%"}, {"smiles": "COc1cccc(-c2cc(C(F)(F)F)nc(N3CCOCC3)n2)c1", "cytotoxicity": "-14%"}, {"smiles": "Cc1ccc2[nH]c(=O)c(CN(Cc3nnnn3Cc3ccccc3)C3CCCC3)cc2c1", "cytotoxicity": "-16.4%"}, {"smiles": "COCCn1c(SCC(=O)Nc2nnc(C)s2)nnc1-c1cc2ccccc2cc1O", "cytotoxicity": "7.4%"}, {"smiles": "CCCC(=O)Nc1sc2c(c1C#N)CCCC2", "cytotoxicity": "2.6%"}, {"smiles": "O=c1c2c3nc4ccccc4nc3n(/N=C/c3cccs3)c2ncn1-c1ccccc1", "cytotoxicity": "-19.9%"}, {"smiles": "Cc1cc(C(=O)NCc2ccccc2)c(=O)[nH]c1C", "cytotoxicity": "-2.3%"}, {"smiles": "CCOC(=O)C(C)Oc1cccc2c(=O)n(CC(=O)NCc3ccco3)ccc12", "note": "(configuration not stated)", "cytotoxicity": "65.7% (active)"}, {"smiles": "CCCn1c(=O)c(C(=O)NCc2ccccn2)c(O)c2ccccc21", "cytotoxicity": "-12.9%"}, {"smiles": "COc1ccc(OC)c(NC(=O)CSC2=C(C#N)C(c3ccco3)C3=C(CCCC3=O)N2)c1", "note": "(configuration not stated)", "cytotoxicity": "-1.5%"}, {"smiles": "CN(C)CCOc1nc(-c2ccccc2)nc2c1oc1ccccc12", "cytotoxicity": "56.4% (active)"}, {"smiles": "NC(=O)CSc1nnc2sc3ccccc3n12", "cytotoxicity": "3.6%"}, {"smiles": "C/C=C(\\CS(=O)(=O)c1ccccc1)S(=O)(=O)c1ccccc1", "cytotoxicity": "35.4%"}, {"smiles": "Cc1nc(-c2ccccc2)cc(=O)[nH]1", "cytotoxicity": "4%"}, {"smiles": "Cc1nc2ccccc2nc1CSc1nncs1", "cytotoxicity": "3.3%"}, {"smiles": "CCOC(=O)C1C(c2cccc(Cl)c2Cl)NC(=O)NC1(O)C(F)(F)F", "note": "(configuration not stated)", "cytotoxicity": "-1.7%"}, {"smiles": "CCOc1cc(C#N)c(NC(=O)c2cccnc2)cc1OCC", "cytotoxicity": "51.5% (active)"}, {"smiles": "COc1ccc(OC)c(NC(=O)CCN2CCN(Cc3ccccc3)CC2)c1", "cytotoxicity": "0.1%"}, {"smiles": "Cc1cnc(NC(=O)c2c(O)c3cccc4c3n(c2=O)CCC4)s1", "cytotoxicity": "52.2% (active)"}, {"smiles": "COc1ccc(CNC(=O)CSc2nnc(-c3ccc(NC(C)=O)cc3)n2C)cc1", "cytotoxicity": "-3.1%"}]}]}
